About 2,100 (0.66%) of roughly 320,000 compounds were called active. Inconclusive results (about 53%) are left out. Calls follow the shape of the dose curve; as a rule, active = well fitted inhibition curve with a large enough effect in the signal ratio, with a control signal flat (not every such curve was filed as active); inconclusive = small, poorly fitted or top-dose-only effect, or effect the other way, or a change in a side signal; inactive = flat fitted curve, though single readings scatter; the % refers to the signal ratio. Many of the other results were omitted from the sample, so actives are more common in it than they were.
Potency is read from the fitted curve at half-maximal effect.

The assay in a line: qHTS Assay for Lipid Storage Modulators in Drosophila S3 Cells.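 As to cell number change: cells counted by Cell Tracker Red CMTPX staining in the red channel.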 As to lipid storage change, negative = inhibition: % is scaled to controls: 0 for no effect and ±100 for the full control effect. To be noted: BODIPY lipid droplet fluorescence, 18-24 h, cells fed with added oleic acid; cell number change: measured here: cell count max response; series mostly up to 46.1 µM; lipid storage change, negative = inhibition: at the top concentration. A digest of the protocol: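 Drosophila S3 cells got compounds at several concentrations plus oleic acid (400 uM solution). Laser-scanning cytometry with 488 nm excitation read lipid droplets at 500-530 nm and cells at 575-640 nm. Percent activity was relative to 20 uM Triacsin C.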
For orientation: Quantitative high-throughput screening tests each substance at several concentrations.
As for `O=c1c2ccccc2nc(SCc2nc3ccccc3s2)n1CCCO`, the “lipid storage change, negative = inhibition” value was 0.263% (inactive) and the cell number change is -14.5%.

In the case of `Clc1cccc(NC2=NCCC2)c1`, the Potency is 25.9 µM (active) and the cell number change is -7.84%. For `Cc1ccc(/C=N/n2c(-c3ccccc3)n[nH]c2=S)cc1`, the “lipid storage change, negative = inhibition” value was 15.2% (inactive) and the cell number change amounted to 7.92%. In the same order, the values of `COCCCNC(=O)CCNS(=O)(=O)c1ccc(C)cc1` are 8.63% (inactive) and 9.83%.

As to `Cc1cc(C)cc(N(CC(=O)O)S(=O)(=O)c2c(C)noc2C)c1`, the Potency was 23.1 µM (active) and the cell number change is 2.34%. `O=C(CSc1nnc2c(n1)[nH]c1ccc(F)cc12)NC1CC1`: the Potency was 20.6 µM (active) and the cell number change is -6.52%. `CCOC(=O)N1CCN(CC(=O)N2c3ccccc3Sc3ccccc32)CC1`: the “lipid storage change, negative = inhibition” value is -11.6% (inactive) and the cell number change was -12.6%. In the same order, the values of `Cc1cc(C)n2c(SCc3c(C)noc3C)nnc2n1` are 3.32% (inactive) and 2.46%.

Consider `O=P(O)(OCc1ccccc1)OCc1ccccc1`, for which the “lipid storage change, negative = inhibition” value was 5.37% (inactive) and the cell number change is 4.18%. Take `CCn1cc([N+](=O)[O-])c(C(=O)N2CCCC2)n1`: the Potency was 29.1 µM (active) and the cell number change was found to be -10.5%. For `COC(=O)C1C2C=CC3(CN(C(C)c4ccc(OC)cc4)C(=O)C13)O2` (stereo unspecified), in that order: 16.4 µM (active) and -5.31%.

As to `CCOC(=O)c1c(-c2ccc(C)cc2)csc1NC(=O)C1CCCO1` (stereo unspecified), the Potency was 6.51 µM (active) and the cell number change was 11.7%. In the case of `CCc1cc(C(=O)N2CCCC(CCC(=O)N3CCN(c4ccccn4)CC3)C2)no1` (stereo unspecified), the “lipid storage change, negative = inhibition” value was -10% (inactive) and the cell number change is -4.75%.

Consider `O=C(O)C1CC=CCC1C(=O)NCCc1ccccc1` (stereo unspecified), for which the Potency is 23.1 µM (active) and the cell number change is 3.33%.

On to `CC(C)(C)c1ccc(C(=O)Nc2cccc3ncccc23)cc1`, for which the Potency is 14.6 µM (active). For the compound `O=C(CCNS(=O)(=O)c1ccc(Cl)cc1)N1CCN(Cc2ccccc2)CC1`, the “lipid storage change, negative = inhibition” value is -8.38% (inactive) and the cell number change came to -14.8%. Regarding `Cc1nn(C)cc1C(C(=O)NC1CCCCC1)N(CCc1ccccc1)C(=O)c1cnccn1` (stereo unspecified), the “lipid storage change, negative = inhibition” value was 26.4% (inactive) and the cell number change is 19.3%.

For `CC(=O)c1ccc(OCCCC(=O)Nc2cccc(S(=O)(=O)N(C)C)c2)cc1`, the “lipid storage change, negative = inhibition” value was 2.99% (inactive) and the cell number change turned out to be 1.3%. On to `COc1ccc(OC)c(NC(=O)COC(=O)c2c(C)noc2C)c1`, for which the Potency was 4.61 µM (active) and the cell number change was found to be -7.27%. For the compound `O=C(CSc1nc2ccccc2c(=O)n1-c1ccc(F)cc1)NC1CCS(=O)(=O)C1` (stereo unspecified), the “lipid storage change, negative = inhibition” value is -12.7% (inactive). Take `COc1ccccc1CN1CC(C(=O)NCc2cc(C(C)C)no2)CCC1=O` (stereo unspecified): the “lipid storage change, negative = inhibition” value was -15.9% (inactive) and the cell number change came to 1.05%. As for `O=C(O)CCCCCN1C(=O)/C(=C\c2ccncc2)SC1=S`, the Potency is 3.26 µM (active) and the cell number change is -19.2%. Consider `CC1(C)Cc2c(c(=S)nc(-c3ccccc3)n2CCOCCO)CO1`, for which the “lipid storage change, negative = inhibition” value was 0.774% (inactive) and the cell number change was determined as 4.5%.

On to `CCn1c(=O)c(C(=O)Nc2ccccc2C)c(O)c2ccccc21`, for which the “lipid storage change, negative = inhibition” value is 5.2% (inactive) and the cell number change is 4.59%. `O=C(Nc1cccc(F)c1)NC1CCCCCCC1`: the Potency was 14.6 µM (active) and the cell number change is 14.2%.

For the compound `CC1NC2(C(=O)N(Cc3ccccc3)c3ccccc32)C2C(=O)N(c3ccccc3)C(=O)C12` (stereo unspecified), the compound was called inactive. In the case of `COc1cccc(CNC(=O)CCC(=O)N2Cc3cccc(OC)c3Oc3ncccc32)c1OC`, the “lipid storage change, negative = inhibition” value was -20.7% (inactive). As to `O=C(CN(C(=O)c1csnn1)c1cccc(F)c1)NCc1ccc2c(c1)OCO2`, the “lipid storage change, negative = inhibition” value is 4.68% (inactive) and the cell number change is 8.12%. As for `Cc1cc(C(=O)Nc2c(C)nn(Cc3ccc(Cl)cc3)c2C)no1`, the “lipid storage change, negative = inhibition” value was -9.5% (inactive) and the cell number change turned out to be -17.6%.

With `O=C(CSc1ccc(Cl)cc1)NCc1ccncc1`, the “lipid storage change, negative = inhibition” value was 2.06% (inactive) and the cell number change is 8.1%. Regarding `COCCCNC(=S)N(Cc1ccccc1)Cc1ccccc1`, the “lipid storage change, negative = inhibition” value is -3.1% (inactive) and the cell number change was -0.836%. `CC(=O)Nc1ccc(NC(=O)Nc2cc(C)cc(C)c2)cc1`: the “lipid storage change, negative = inhibition” value is -8.79% (inactive) and the cell number change was 7.61%.

Take `CCOC(=O)c1[nH]c(C)c(C(=O)NC2CCCCCC2)c1C`: the “lipid storage change, negative = inhibition” value is 0.0369% (inactive) and the cell number change is -7.97%.

`CC(C)N(Cc1ccccc1)C(=O)COc1ccccc1`: the “lipid storage change, negative = inhibition” value was 12.5% (inactive) and the cell number change is 2.07%.

In the case of `O=C1NCCn2ccc(=O)cc21`, the “lipid storage change, negative = inhibition” value is 3.98% (inactive) and the cell number change was 4.17%.

As for `O=C(O)CSc1cccc2cccnc12`, the cell number change worked out at 8.53% and the lipid storage change, negative = inhibition is 8.73% [at 9.22 µM] (inactive). For `Cc1ccc(NC2CCCN(C(=O)c3cnc4ccccn4c3=O)C2)cc1C` (stereo unspecified), the compound was called inactive and the cell number change worked out at 10.1%. Consider `CCOc1ccc(CCNC(=O)CCn2cccc2)cc1OCC`, for which the “lipid storage change, negative = inhibition” value was 11.2% (inactive) and the cell number change is 0.009%. Regarding `O=C(CSc1nc2ccccc2s1)N1c2ccccc2Sc2ccccc21`, the “lipid storage change, negative = inhibition” value was -19.3% (inactive) and the cell number change came out at -7.47%. In the case of `C/C(CCc1ccco1)=N/NC(=O)CCC(=O)Nc1cccc(Cl)c1`, the compound was classed as inactive and the cell number change amounted to 0.649%. As for `COc1ccccc1NC(=O)C1=C(C)Nc2nc(-c3ccccc3)nn2C1c1ccccn1` (stereo unspecified), the outcome was inactive.

As to `CC1=CC(=Nc2c(C)n(C)n(-c3ccccc3)c2=O)C=CC1=O`, the “lipid storage change, negative = inhibition” value is -9.72% (inactive) and the cell number change came to 4.9%. As to `O=C1C=C(NCCN2CCOCC2)C(=O)c2cnccc21`, the Potency was 11.6 µM (active) and the cell number change is -9.98%.

Take `O=C(CN1CCN(Cc2ccccc2)CC1)N1CCN(c2ccccc2)CC1`: the “lipid storage change, negative = inhibition” value was 9.16% (inactive) and the cell number change turned out to be 9.09%.

Consider `Cc1ccc(S(=O)(=O)N(CC(=O)NCCSc2ccccn2)c2cc(C)cc(C)c2)cc1`, for which the “lipid storage change, negative = inhibition” value is -21.1% (inactive) and the cell number change was -8.96%. In the case of `C=CCn1c(CCNC(=O)c2ccco2)nc2ccccc21`, the “lipid storage change, negative = inhibition” value was -5.61% (inactive) and the cell number change is 8.97%. `O=C(Nc1ccccc1F)C(=O)c1cn(CC(=O)N2CCCCC2)c2ccccc12`: the “lipid storage change, negative = inhibition” value is 8.05% (inactive) and the cell number change was determined as -5.77%. As for `COc1ccc(-c2nc(=S)[nH][nH]2)cc1`, the “lipid storage change, negative = inhibition” value is 2.02% (inactive) and the cell number change is -14.6%. With `CCOC(=O)N1CCN(S(=O)(=O)c2ccc3c(c2)SC(C)C(=O)N3)CC1` (stereo unspecified), the “lipid storage change, negative = inhibition” value is -9.6% (inactive) and the cell number change is -22.8%. In the case of `O=C(CSc1nnc(-c2cccnc2)n1CCN1CCCCC1)Nc1cccc(Cl)c1`, the “lipid storage change, negative = inhibition” value was 0.818% (inactive) and the cell number change is 11.7%. As for `Cc1ccc(CNC(=O)C(N=C2NS(=O)(=O)c3ccccc32)C(C)C)cc1` (stereo unspecified), the “lipid storage change, negative = inhibition” value is 8% (inactive) and the cell number change came to 10.7%. In the case of `O=C(OCCCc1cc2ccccc2c(=O)o1)c1ccc2c(c1)OCO2`, the “lipid storage change, negative = inhibition” value is 0.96% (inactive) and the cell number change was found to be -12%. For `O=C(Nc1ncc(Cc2cccc(C(F)(F)F)c2)s1)C1CCCO1` (stereo unspecified), the “lipid storage change, negative = inhibition” value is -2.84% (inactive) and the cell number change was -4.39%. In the case of `COc1cc(C2/C(=C(\O)c3ccc4c(c3)CC(C)O4)C(=O)C(=O)N2CC2CCCO2)cc(OC)c1OC` (stereo unspecified), the Potency is 1.3 µM (active) and the cell number change was determined as -16%. Take `COc1ccc(C2C3=C(CC(C)(C)CC3=O)N(CC(=O)O)C3=C2C(=O)CC(C)(C)C3)cc1OC`: the “lipid storage change, negative = inhibition” value was 2.8% (inactive) and the cell number change is -17.9%. Consider `C(=N\Nc1nc2ccccc2[nH]1)/c1ccccc1`, for which the outcome was inactive and the cell number change was -28.7%.

Consider `COc1ccc(-c2cc(CNC(=O)CCl)on2)cc1`, for which the “lipid storage change, negative = inhibition” value was 3.41% (inactive) and the cell number change was 8.76%.

As to `NNC(=O)c1cc(C2CC2)nc2ccc(Br)cc12`, the “lipid storage change, negative = inhibition” value is 0.205% (inactive) and the cell number change was found to be -5.67%.

The values are drawn from PubChem BioAssay AID2685 (National Center for Advancing Translational Sciences (NCATS), 2010).
